Test results as given in the supplement of paper PMC10338343.
± gives the standard deviation.

Experiments:
[1] = system: MILI (PIWIL2) piRISC loaded with piRNA #1 (26 nt); assay: pre-steady-state target cleavage rate (min^-1); guide: piRNA #1 5'p-UGAGGUAGUAGGUUGUAUAGUAUCCA; higher = faster piRNA-guided slicing of the target; conditions: auxiliary factor: 500 nM mouse GTSF1;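 also: 1 nM active piRISC with 0.1 nM target library at 33 °C single turnover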
Summary of the method: (§1)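 Active affinity-purified piRISC carrying one synthetic guide (1 nM) was mixed with a transcribed, DNA-blocked target RNA library […] in HEPES–potassium acetate buffer at 33 °C for 0–8 or 0–960 min, with or without 500 nM GTSF1 partner protein. Uncleaved targets were then sequenced and normalised to depth and to weakly complementary targets. Three trials were pooled, and k3 was capped at 0.0001 min^-1. A burst-and-steady-state fit was applied to obtain the pre-steady-state cleavage rate.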

[2] = system: EfPiwi piRISC loaded with piRNA #1 (26 nt); assay: pre-steady-state target cleavage rate (min^-1); auxiliary factor: 500 nM Ephydatia muelleri Gtsf1; guide: piRNA #1 5'p-UGAGGUAGUAGGUUGUAUAGUAUCCA; MIWI and MILI are mouse PIWI proteins and EfPiwi is from a freshwater sponge; tags in brackets are library labels; higher = faster piRNA-guided slicing of the target
Summary of the method: as §1

Sequence	pre-steady-state target cleavage rate [1]	pre-steady-state target cleavage rate [2]
GGAGACGAUACUAUUCAACCUUCUACCUCA	0.0105 ± 0.0025	0.00443 ± 0.0025
GGAGACGAUACUAUCCAACCUACUACCUCA	0.175 ± 0.016	0.00717 ± 0.0028
GGAGAGGAUACUAUACAACCUACUACGACA	0.0606 ± 0.017	0.0044 ± 0.0023
GGAGACGAUACUAUACAUCCAACUACCUCA	0.00801 ± 0.0028	0.00562 ± 0.0029
GGAGACCUUACUAUACAACCUACUACCUA	0.152 ± 0.018	0.0485 ± 0.018
GGAGACGUUACUAUACAACCUUCUACCUCA	0.00861 ± 0.0028	0.00871 ± 0.0043
GGAGACCAUAAUAUACAACCUACUACCUCA	0.0982 ± 0.013	0.0856 ± 0.03
GGAGACCAUACUAGACAACCUACUACCUCA	0.151 ± 0.014	0.0249 ± 0.01
GGAGUGGAUACUAUACAACGUACAACCUCA	0.0258 ± 0.0036	0.00367 ± 0.0016
GGAGACCAUACUAUACAACCUACUUCCUCA	0.114 ± 0.018	0.00455 ± 0.002
GGAGAGGAAACUAUACAACCUACUACGUCA	0.034 ± 0.011	0.00364 ± 0.0025
GGAGACGAUACUAUAGUACCUACUACCUCA	0.193 ± 0.013	0.00438 ± 0.0021
GGAGAGGAUACUAUACUUCCUACUACCUCA	0.19 ± 0.015	0.00555 ± 0.0051
GGAGUGGAUAGUAUACAAGCUACUACCUCA	0.0697 ± 0.01	0.00224 ± 0.0021
GGAGUGGUUACUAUACAACCUAGUACCUCA	0.0547 ± 0.01	0.00359 ± 0.0015
GGAGACGAUAAUAUACAACCUACUACCUCA	0.172 ± 0.011	0.072 ± 0.025
GGAGACCUAAACUAUACAACCUACUACCUCA	0.148 ± 0.018	0.00974 ± 0.0047
GGAGAGGAUACUAUACAACCUACUACUCA	0.109 ± 0.017	0.00563 ± 0.0029
GGAGAGAGAUACUAUACAACCUACUACCUCA	0.201 ± 0.013	0.159 ± 0.057
GGAGACGAUACUAUACAACGUUCUACCUCA	0.00469 ± 0.0024	0.00329 ± 0.0013

Sequence	pre-steady-state target cleavage rate [1]	pre-steady-state target cleavage rate [2]
GGAGAGGAUUCUAUACAACGUACUACCUCA	0.028 ± 0.0028	0.00249 ± 0.0021
GGAGUGGAAACUAUACAAGCUACUACCUCA	0.257 ± 0.021	0.00579 ± 0.0027
GGAGACGAUAGUAUACAACCUAGUACCUCA	0.0719 ± 0.011	0.00201 ± 0.0013
GGAGACGAUACAAUACAACCUAGUACCUCA	0.0665 ± 0.011	0.00289 ± 0.0015
GGAGUGGAUACUAUACAACCAUCUACCUCA	0.00432 ± 0.0024	0.00525 ± 0.0023
GGAGUGGAUACUAUACAACCUACUACUCUCA	0.14 ± 0.012	0.00513 ± 0.0029
GGAGUCCAUACUAUACAACCUACUACCUCA	0.181 ± 0.015	0.0575 ± 0.019
GGAGACCAAACUAUACAAGCUACUACCUCA	0.179 ± 0.025	0.00675 ± 0.0052
GGAGAGGAUACUUUACAACCUACUACCUCA	0.172 ± 0.011	0.00667 ± 0.0036
GGAGACCAUUCUAUACAACGUACUACCUCA	0.0141 ± 0.0029	0.00402 ± 0.0025
GGAGACCUUACGUAUACAACCUACUACCUCA	0.0406 ± 0.0063	0.00861 ± 0.0055
GGAGAGGAUACUAUACAACCUACUACCAGA	0.0384 ± 0.0076	0.00451 ± 0.0018
GGAGACCAUACGAUACAACCUACUACCUCA	0.255 ± 0.028	0.00769 ± 0.0035
GGAGACCAAACUAUACAACCUACUACCUGA	0.133 ± 0.045	0.00429 ± 0.0028
GGAGAGGAUACUAUACAACGUACUAGCUCA	0.00413 ± 0.0037	0.0029 ± 0.0015
GGAGACGAUACUAUACAACGUACUAGCUCA	0.00418 ± 0.0035	0.00363 ± 0.0015
GGAGUGGAUACGAUACAACCUACUACCUCA	0.176 ± 0.011	0.0121 ± 0.0053
GGAGACGAUACUAUUCAACCUACUUCCUCA	0.0306 ± 0.0097	0.00413 ± 0.0031
GGAGACCUAUCUAUACAACCUACUACCUUA	0.103 ± 0.015	0.0739 ± 0.027
GGAGACCAUUCUAUACAUCCUACUACCUCA	0.235 ± 0.019	0.00435 ± 0.0029

Sequence	pre-steady-state target cleavage rate [1]	pre-steady-state target cleavage rate [2]
GGAGUGUGAUACUAUACAACCUACUACCUCA	0.179 ± 0.0087	0.0158 ± 0.0069
GGAGUUGGAUACUAUACAACCUACUACCUCA	0.184 ± 0.023	0.197 ± 0.056
GGAGAGGAUUCUAUACAACCUACUACCUCA	0.179 ± 0.011	0.0066 ± 0.0039
GGAGACCUUAGUAUACAACCUACUACCUCA	0.0889 ± 0.0097	0.0563 ± 0.02
GGAGUGGAAACUUUACAACCUACUACCUCA	0.179 ± 0.02	0.00583 ± 0.0037
GGAGACGAUACUAUACAAGCUUCUACCUCA	0.0442 ± 0.0052	0.0034 ± 0.0019
GGAGACGAUACUAUACAACCUACUACGACA	0.131 ± 0.022	0.0045 ± 0.0019
GGAGACGAUACUAUACAAACUACUACCUCA	0.245 ± 0.015	0.00656 ± 0.0025
GGAGACCAUACUAUACUACCUACUACCACA	0.217 ± 0.021	0.0069 ± 0.0053
GGAGAGGUUACUAUACAAGCUACUACCUCA	0.0739 ± 0.012	0.0046 ± 0.0021
GGAGUGGAUACUUUACAAGCUACUACCUCA	0.192 ± 0.013	0.00397 ± 0.0024
GGAGAGGAUACUAUAGAUCCUACUACCUCA	0.242 ± 0.024	0.00654 ± 0.0034
GGAGAGGAUACUUUACAACCUACUUCCUCA	0.00524 ± 0.0027	0.00239 ± 0.0024
GGAGACGAUACUAUAGAACCUACUACGUCA	0.0644 ± 0.013	0.002 ± 0.0014
GGAGACGAUACUAUACUACCUACUACCUCA	0.2 ± 0.013	0.00925 ± 0.0032
GGAGACGAUACUAUACACCUACUACCUCA	0.0294 ± 0.0067	0.0134 ± 0.0055
GGAGUGGAAACUAUACAUCCUACUACCUCA	0.275 ± 0.024	0.0101 ± 0.0045
GGAGACCAUAUUAUACAACCUACUACCUCA	0.188 ± 0.015	0.116 ± 0.036
GGAGAGGAUACUAUACACCUACUACCUCA	0.0354 ± 0.0068	0.0984 ± 0.042
GGAGUGGAUAGUAUACAACGUACUACCUCA	0.0168 ± 0.0038	0.00231 ± 0.0021
